L3MBTL1 inh – blocks human L3MBTL1; Q9Y468; AlphaScreen L3MBTL1–H3K9me1 peptide binding; Potency, µM (doses to about 57.1 µM), without a hit: at the highest dose activity, negative = inhibition, usual class: inhibitors; 230,000 compounds, 0.66% hits; note: % is set by controls: 0 for no effect and ±100 for the full control effect; nearly all actives have a fitted effect of over 60% in size
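Displacement of a biotinylated histone H3(1-15) peptide monomethylated at Lys9 (75 nM) from L3MBTL1 (50 nM) was measured by AlphaScreen after a 30 min room-temperature compound incubation; cefsulodin titration served as intraplate control.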
Pol beta inh – DNA polymerase beta (human) inhibition. Potency, µM (series often up to 114 µM), for inactives: at the top dose activity change, negative = inhibition, actives largely listed as inhibitors. Pol beta primer extension/strand displacement, fluorescence kinetic. 340,000 compounds, 1.3% hits. AID 485314; note: % is set by controls: 0 for no effect and ±100 for the full control effect
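Homogeneous kinetic assay of primer extension and strand displacement by 10 nM Pol beta, preincubated 15 min at room temperature with compound before 50 nM substrate (final) was added. Read at 0 and 10 min; four-parameter Hill fit.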
Pol kappa inh – inhibitors of human DNA polymerase kappa; 400,000 compounds, 0.53% hits; Potency, µM (top dose mostly 107 µM), inactives show at the top dose activity, negative = inhibition, actives largely listed as inhibitors; purified Pol kappa, fluorescent DNA synthesis assay, 10 min; AID 588579; Q9UBT6; note: % is set by controls: 0 for no effect and ±100 for the full control effect
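Kinetic fluorescence screen: compound preincubated 15 min RT with 10 nM enzyme; 50 nM substrate (final) initiates; reads at 0/10 min.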
POLH inh – DNA polymerase eta (human) inhibition; Potency, µM (top dose mostly 114 µM), without a hit: at the highest dose activity change, negative = inhibition, usual class: inhibitors; recombinant Pol eta, fluorescent DNA replication assay; Q9Y253; 390,000 compounds, 1.2% hits; note: % is set by controls: 0 for no effect and ±100 for the full control effect
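Pol eta at 10 nM preincubated with compounds 15 min at room temperature; reaction started with fluorescent substrate (50 nM final) and read kinetically at 0 and 10 min.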
Pol iota inh – inhibitors of human DNA polymerase iota; Q9UNA4; Pol iota fluorescent replication assay, 10 min; Potency, µM (series often up to 115 µM), without a hit: at the top dose activity, negative = inhibition, most hits filed as inhibitors; 390,000 compounds, 1% hits; AID 588590
Target sequence (Q9UNA4 whole entry, looked up): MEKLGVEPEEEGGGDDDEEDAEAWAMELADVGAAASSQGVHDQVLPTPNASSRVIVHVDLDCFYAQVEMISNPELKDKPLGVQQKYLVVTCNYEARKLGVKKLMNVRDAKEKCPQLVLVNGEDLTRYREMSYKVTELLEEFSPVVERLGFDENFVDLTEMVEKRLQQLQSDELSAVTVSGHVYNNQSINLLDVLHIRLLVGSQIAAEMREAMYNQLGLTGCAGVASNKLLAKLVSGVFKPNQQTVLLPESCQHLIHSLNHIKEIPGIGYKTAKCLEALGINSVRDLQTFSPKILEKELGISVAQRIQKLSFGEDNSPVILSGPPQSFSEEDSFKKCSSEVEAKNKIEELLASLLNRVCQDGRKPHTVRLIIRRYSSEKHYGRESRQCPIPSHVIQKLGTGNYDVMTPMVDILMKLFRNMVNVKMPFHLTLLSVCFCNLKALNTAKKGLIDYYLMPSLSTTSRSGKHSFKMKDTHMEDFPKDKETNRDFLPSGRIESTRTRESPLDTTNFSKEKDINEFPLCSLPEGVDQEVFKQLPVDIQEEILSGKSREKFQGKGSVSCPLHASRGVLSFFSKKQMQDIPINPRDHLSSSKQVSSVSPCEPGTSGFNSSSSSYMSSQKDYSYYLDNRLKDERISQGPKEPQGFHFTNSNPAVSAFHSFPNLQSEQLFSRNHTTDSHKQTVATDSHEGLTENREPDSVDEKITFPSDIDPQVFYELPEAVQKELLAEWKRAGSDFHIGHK
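Pol iota at 10 nM preincubated 15 min with compounds at room temperature; reaction started with fluorescent substrate, 50 nM final. Fluorescence read kinetically at 0 and 10 min; buffer-only wells as negative control.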
Starred values were filed as active, the others as inactive; u = inconclusive; x = no result given; ! = a repeat was not active; [ ] = another dose, or the depositor's remark. Rows were chosen to be rich in hits. Some 2.4% of all compounds tested hit in one or more screens of this group. Calls come from the whole dose curve; as a rule, active = well fitted curve in the direction sought with a large enough effect; inconclusive = small, poorly fitted or top-dose-only effect, or another doubt; inactive = no such curve, though single readings can be large; an effect the other way counts as inactive or inconclusive. Potency is the fitted concentration of half-maximal effect.

SMILES | L3MBTL1 inh | Pol beta inh | Pol kappa inh | POLH inh | Pol iota inh
S=C(NCCc1ccccc1)N1CCN(C(c2ccccc2)c2ccccc2)CC1 | -1.2% | 89.1µM* | -2.8% | -8.8% | -5.6%
COc1ccc(NS(=O)(=O)c2cccc(C(=O)N/N=C(/C)c3ccc(-n4ccnc4)cc3)c2)cc1 | x | x | -12.8% | -14.4% | 39.8µM*
Cc1cccc(/C=N/NC(=O)c2cc(Br)ccc2OCc2ccccc2)n1 | x | 44.7µM* | -15.8% | -24.1% | u
CCOC(=O)c1cnc2nc(NCc3cccc(Br)c3)[nH]n2c1=O | x | 7.4% | 11.5% | -11.6% | 31.5%
CCCCn1c(SCC(=O)NCc2ccco2)nc2ccccc2c1=O | x | u | -7.9% | u | 11.2%
CC1N=C2c3ccccc3N=C(SCC(=O)NCCc3ccccc3)N2C1=O (configuration not stated) | x | 12.1% | -5.9%[60.1 µM] | -0.7% | -6.3%
CCN(C(=O)CN1CCN(c2ccc(O)cc2)CC1)c1c(N)n(Cc2ccccc2)c(=O)[nH]c1=O | -2.9% | 44.7µM* | -36.0% | 12.3% | u
Cc1ccnc(SCC(=O)Nc2sccc2C#N)n1 | x | 31.6µM* | u | -27.2% | u
COc1cc(/C=N/n2c(=S)[nH]nc(C)c2=O)cc([N+](=O)[O-])c1O | -10.5% | -11.5% | -6.6% | -13.8% | 4.7%
COc1ccc(NC(=O)CSc2nc(O)cc(=O)n2-c2ccccc2)cc1 | x | u | -21.7% | -8.9% | 79.4µM*
Cc1cccc(Nc2nnc(SC/C(O)=C(\C#N)c3nc4ccccc4[nH]3)s2)c1C | -5.8% | -27.0% | -4.1% | u | -1.4%
COc1ccc(/C=C2/SC(=S)N(NS(=O)(=O)c3ccc(C)cc3)C2=O)cc1 | x | u | -15.4% | 79.4µM* | u
COc1cccc(NC(=O)Cn2c(=O)n(CCCCC(=O)NCCc3ccccc3)c(=O)c3ccccc32)c1 | x | 0.6% | 1.3% | 0.3% | -19.1%
COc1ccc(NC(=O)c2ccc3c(c2)NC(=O)CS3)cc1 | 0.8% | x | -23.1% | -6.0% | -20.6%
O=C(c1cccs1)N1CCN(Cc2ccncc2)CC1 | 1.8% | 0.5% | 3.9% | 2.5% | u
O=C(N/N=C/c1c(O)ccc2ccccc12)c1ccc[n+](CCO)c1 | 35.5µM* | 0.8% | -1.9% | -15.4% | 3.5%
COc1ccc(OC)c(N(CC(=O)Nc2ccccc2)S(=O)(=O)c2ccccc2)c1 | 1.9%[2.29 µM] | -20.0% | -22.2% | -31.6% | 2.6%
Nc1ccc2cc3ccc(N)cc3nc2c1 | x | x | 9.47µM* | x | x
COc1ccc2c(c1)CC(C(=O)NCCN1CCN(c3cccc(C)c3C)CC1)CO2 (configuration not stated) | x | 3.1% | 2.6%[60.1 µM] | -18.2% | -15.3%
CC(=O)Nc1sc2c(c1C#N)CCN(Cc1ccccc1)C2 | 25.7% | -1.8% | -10.9% | -15.4% | 59.1%
COc1cc(/C=C2\SC(c3ccc(C)cc3)=NC2=O)cc(OC)c1O | u | -7.1% | -5.9% | -32.3% | u
COc1cccc2nc3c(C(=O)NCCN(C)C)cccc3cc12 | x | x | -45.7% | u | u
CCOc1ccc(-c2csc(/C(C#N)=C\c3ccc(O)c([N+](=O)[O-])c3)n2)cc1 | u | 28.2µM* | 2.6% | 22.4µM* | u
C=CCN(CC=C)C(=S)Nc1ccc2nsnc2c1 | 8.91µM* | -29.6% | 5.1% | 4.1% | u
Cc1ccccc1N1C(S)=C(C#N)C(=O)NC1c1cccs1 (configuration not stated) | x | 6.2% | -11.5% | u | u
SMILES | L3MBTL1 inh | Pol beta inh | Pol kappa inh | POLH inh | Pol iota inh
CCN1CCC(N(Cc2cccc(OC)c2)C(=O)Nc2cccc(C(F)(F)F)c2)CC1 | x | -1.7% | -14.8% | -21.7% | 16.0%
CC(C)OCCCNC(=O)CCCn1c(SCC(=O)c2ccc(Br)cc2)nc2c(sc3ccccc32)c1=O | x | 21.3% | -2.9% | 1.8% | 25.9%
CC(C)N(C)C1=CC(=O)C(N(C)C(C)C)=CC1=O | x | x | u | 7.5% | 44.7µM*
CN1C(=O)S/C(=C\c2ccccc2OCc2ccc(C(=O)O)cc2)C1=O | x | -1.4% | -7.1% | u | 19.0%
O=C(Cn1ncc(Cl)c(Cl)c1=O)NC1CCS(=O)(=O)C1 (configuration not stated) | x | u | u | u | 14.1µM*
O=C(O)c1ccccc1C(=O)Nc1n[nH]c(=S)s1 | u | 22.4µM* | -26.4% | -11.6% | -6.0%
CCOc1cccc(=O)c2c(C)n(Cc3ccccc3)c(C)c12 | -8.0% | u | -9.9% | -19.6% | 28.9%
Nc1cc(C(=O)O)c(N)c2c1C(=O)c1ccccc1C2=O | x | u | u | 20µM* | 20µM*
Cc1c(-c2cccc(NC(=O)Nc3ccccc3)c2)nc2ncccn12 | x | -0.7% | -3.2%[60.1 µM] | 0.4% | u
NS(=O)(=O)c1ccc(CCNc2nc3c(-c4cccc(F)c4)nnn3c3ccc(Cl)cc23)cc1 | x | u | 2.8% | 89.1µM* | 33.6%
COc1ccccc1CNC(=O)CN1C(=O)c2cccnc2Oc2ccccc21 | x | 10.2% | -8.5% | x | 16.9%
CCOc1ccc(-c2c(C)nn3c(C)c(C(=O)NCCc4ccc(C)cc4)cnc23)cc1OCC | x | -0.1% | 30.2% | x | -9.3%
COc1ccc(CNC(=O)C2CCN(S(=O)(=O)c3ccc4nc5c(c(C(=O)O)c4c3)CC(C)CC5)CC2)cc1 (configuration not stated) | x | u | -10.8% | u | 89.1µM*
Cc1cc(=O)c2c(O)c(O)ccc2o1 | 17.8µM* | u | -43.4% | -13.2% | u
Cc1[nH]c2ccccc2c1/C=N/Nc1nncn1N | -26.4% | u | -5.2% | -23.1% | 5.01µM*
C/C(CC(=O)Nc1ccc2ccccc2c1)=N\NC(=O)c1cnccn1 | 2.9% | 3.1% | -15.2% | -8.1% | 3.6%
CCOC(=O)c1c(NC(=O)c2nc(S(C)(=O)=O)ncc2Cl)sc(C(C)=O)c1C | x | -1.7% | 4.4% | 79.4µM* | 1.7%
CCOc1ccc(NC(=O)Nc2ccc3nsnc3c2)cc1 | -0.7% | 2.5% | -10.3% | -0.6% | 7.9%
O=C(C[n+]1ccccc1Cl)c1cccc([N+](=O)[O-])c1 | x | x | -5.3% | x | 20.2%

Source: PubChem
